Source: PubChem BioAssay (Tox21)
Records with an inconclusive call do not appear. A call without a number means that no potency is given here. Activity calls are given as the source filed them. Unless noted, calls follow the shape of the dose curve; as a rule, active = well fitted curve in the direction sought with a large enough effect in the repeat runs; inconclusive = weak or mixed curves; inactive = no such curve, though single readings can be large; an effect the other way counts as inactive or inconclusive.

Legend:
[1] = qHTS assay to identify small molecule antagonists of the thyroid receptor (TR) signaling pathway (AID 743065); also: nearly all actives have a fitted effect of over 55% in size; also: potency is read from the fitted curve at half-maximal effect
Summary of the method: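 Antagonism measured as loss of luciferase signal in GH3 cells stably carrying a TRE-luciferase reporter, co-treated with compound and T3 (1 nM final) for 23.5 h at 37 C. Viability was read in the same well by CellTiter-Fluor.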

[2] = system: thyroid hormone receptor (rat, GH3 cells); experiment: qHTS assay to identify small molecule agonists of the thyroid receptor (TR) signaling pathway (AID 743066; calls by dose curve)
[3] = biological target: Estrogen receptor (Homo sapiens) (UniProt P03372); experiment: qHTS assay to identify small molecule antagonists of the estrogen receptor alpha (ER-alpha) signaling pathway (AID 743069; active = well fitted curve in the direction sought with a large enough effect in the signal ratio in the repeat runs, not every such curve was filed as active; the % refers to the signal ratio)
Sequence of Estrogen receptor (Homo sapiens) (P03372 whole entry, looked up): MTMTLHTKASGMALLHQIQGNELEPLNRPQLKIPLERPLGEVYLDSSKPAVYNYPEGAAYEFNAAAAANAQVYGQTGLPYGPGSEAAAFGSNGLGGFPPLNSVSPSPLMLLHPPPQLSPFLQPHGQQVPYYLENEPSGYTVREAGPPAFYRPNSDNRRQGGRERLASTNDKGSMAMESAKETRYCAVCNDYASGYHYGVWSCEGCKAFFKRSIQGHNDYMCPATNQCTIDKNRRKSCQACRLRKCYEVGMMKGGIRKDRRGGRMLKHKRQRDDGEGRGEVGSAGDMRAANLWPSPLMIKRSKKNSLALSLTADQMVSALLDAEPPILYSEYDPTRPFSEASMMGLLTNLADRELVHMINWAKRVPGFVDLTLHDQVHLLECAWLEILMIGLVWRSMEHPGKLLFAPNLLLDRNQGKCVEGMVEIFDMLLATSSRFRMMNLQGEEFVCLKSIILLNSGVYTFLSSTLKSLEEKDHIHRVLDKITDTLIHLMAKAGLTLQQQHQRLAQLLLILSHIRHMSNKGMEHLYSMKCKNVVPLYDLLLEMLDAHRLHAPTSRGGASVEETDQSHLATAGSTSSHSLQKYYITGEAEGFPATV
Summary of the method: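 Compound effects are measured against 17beta-estradiol stimulation in HEK293 cells with a UAS-controlled beta-lactamase reporter for ER-alpha. Exposure lasts 18 hr at 37C; LiveBLAzer B/G FRET substrate follows for 2 hr at room temperature.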

[4] = qHTS assay to identify small molecule antagonists of the estrogen receptor alpha (ER-alpha) signaling pathway - cell viability counter screen (AID 743074; calls by dose curve;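 also: HEK293 cells carrying ER-alpha-UAS-bla reporter stimulated with 17beta-estradiol; nearly all actives have a fitted effect of over 45% in size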; also: potency is read from the fitted curve at half-maximal effect)
[5] = biological target: Estrogen receptor (Homo sapiens) (UniProt P03372); experiment: qHTS assay to identify small molecule agonists of the estrogen receptor alpha (ER-alpha) signaling pathway (AID 743075; calls by dose curve)
[6] = biological target: Estrogen receptor (Homo sapiens) (UniProt P03372); experiment: qHTS assay to identify small molecule agonists of the estrogen receptor alpha (ER-alpha) signaling pathway using the BG1 cell line (AID 743079); conditions: BG1Luc4E2 cells, ERE-luciferase agonist, 22 h; activation: at 70.3 µM (top of the series); also: nearly all actives have a fitted effect of over 20% in size
[7] = qHTS assay to identify small molecule antagonists of the estrogen receptor alpha (ER-alpha) signaling pathway using the BG1 cell line (AID 743080; calls by dose curve;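 also: BG1 cells stimulated with 17beta-estradiol alongside compound; nearly all actives have a fitted effect of over 25% in size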); conditions: BG1Luc4E2 ERE-luciferase antagonist mode, luminescence; activity change, negative = inhibition: at 70.3 µM (top of the series)
Summary of the method: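 BG1-Luc-4E2 cells (endogenous full-length ER-alpha, 4xERE luciferase) hormone-starved 5 days in charcoal-stripped FBS, plated 4,000/well for 24 h, then compound plus 17beta-estradiol for 21.5 h at 37 C; ONE-Glo luminescence read.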

[8] = qHTS assay to identify small molecule antagonists of the estrogen receptor alpha (ER-alpha) signaling pathway using the BG1 cell line - cell viability counter screen (AID 743081);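 also: compound given together with 17beta-estradiol as the ER stimulus; nearly all actives have a fitted effect of over 45% in size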; also: potency is read from the fitted curve at half-maximal effect
Aromatase (Homo sapiens) = Aromatase (Homo sapiens) (UniProt P11511); experiment: qHTS assay to identify aromatase inhibitors (AID 743083); also: nearly all actives have a fitted effect of over 55% in size; also: potency is read from the fitted curve at half-maximal effect
Sequence of Aromatase (Homo sapiens) (P11511 whole entry, looked up): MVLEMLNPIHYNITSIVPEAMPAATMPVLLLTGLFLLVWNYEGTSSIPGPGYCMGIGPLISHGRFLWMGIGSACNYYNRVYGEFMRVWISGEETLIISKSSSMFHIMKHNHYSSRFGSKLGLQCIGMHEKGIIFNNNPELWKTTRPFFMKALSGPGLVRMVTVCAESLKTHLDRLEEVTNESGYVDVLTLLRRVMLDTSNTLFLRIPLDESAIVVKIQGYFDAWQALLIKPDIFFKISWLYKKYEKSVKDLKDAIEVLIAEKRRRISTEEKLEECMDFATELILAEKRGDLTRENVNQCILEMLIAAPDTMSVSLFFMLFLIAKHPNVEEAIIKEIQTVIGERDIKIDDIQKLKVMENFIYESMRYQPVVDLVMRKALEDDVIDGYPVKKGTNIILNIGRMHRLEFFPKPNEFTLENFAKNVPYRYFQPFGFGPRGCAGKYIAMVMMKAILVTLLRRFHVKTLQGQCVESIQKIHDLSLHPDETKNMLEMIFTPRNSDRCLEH

[9] = qHTS assay to identify aromatase inhibitors - cell viability counter screen (AID 743084);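 also: cells stimulated with testosterone during compound exposure; nearly all actives have a fitted effect of over 55% in size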; also: potency is read from the fitted curve at half-maximal effect
[10] = biological target: Aryl hydrocarbon receptor (Homo sapiens) (UniProt P35869); experiment: qHTS assay to identify small molecule that activate the aryl hydrocarbon receptor (AhR) signaling pathway (AID 743085);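 also: HG2L7.5c1 human HepG2 liver cells with stably integrated DRE-driven firefly reporter; nearly all actives have a fitted effect of over 15% in size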
Sequence of Aryl hydrocarbon receptor (Homo sapiens) (P35869 whole entry, looked up): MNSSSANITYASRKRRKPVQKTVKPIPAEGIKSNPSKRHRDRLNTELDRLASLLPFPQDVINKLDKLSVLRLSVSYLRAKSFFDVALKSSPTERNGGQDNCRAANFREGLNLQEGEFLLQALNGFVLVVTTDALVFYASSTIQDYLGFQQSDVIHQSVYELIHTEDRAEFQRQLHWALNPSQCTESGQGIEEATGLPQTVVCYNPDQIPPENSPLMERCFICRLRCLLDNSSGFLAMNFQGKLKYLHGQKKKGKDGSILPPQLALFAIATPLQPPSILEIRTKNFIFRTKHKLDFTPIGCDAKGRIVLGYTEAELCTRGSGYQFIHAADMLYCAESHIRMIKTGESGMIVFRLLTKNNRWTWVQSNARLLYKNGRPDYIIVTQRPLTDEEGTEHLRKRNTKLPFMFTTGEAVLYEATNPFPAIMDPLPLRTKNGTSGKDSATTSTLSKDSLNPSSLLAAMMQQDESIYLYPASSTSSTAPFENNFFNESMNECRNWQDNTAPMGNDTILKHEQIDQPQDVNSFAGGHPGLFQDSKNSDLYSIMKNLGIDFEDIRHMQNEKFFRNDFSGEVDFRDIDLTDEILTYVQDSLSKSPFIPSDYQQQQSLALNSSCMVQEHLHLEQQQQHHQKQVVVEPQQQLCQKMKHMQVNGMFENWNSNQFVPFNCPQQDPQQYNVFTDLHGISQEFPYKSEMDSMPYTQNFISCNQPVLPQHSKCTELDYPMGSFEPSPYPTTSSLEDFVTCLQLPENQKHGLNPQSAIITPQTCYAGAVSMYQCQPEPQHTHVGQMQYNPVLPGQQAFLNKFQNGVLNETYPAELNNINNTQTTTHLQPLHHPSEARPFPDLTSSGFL
Summary of the method: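 Luminescence (ONE-Glo) from a dioxin-responsive-element luciferase reporter in HG2L7.5c1 HepG2 cells after 24 hr compound exposure at 37C; viability measured by CellTiter-Fluor fluorescence beforehand.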

[11] = qHTS assay to identify small molecule that activate the aryl hydrocarbon receptor (AhR) signaling pathway - cell viability counter screen (AID 743086); also: nearly all actives have a fitted effect of over 45% in size; also: potency is read from the fitted curve at half-maximal effect
Summary of the method: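 Cytotoxicity counter screen: CellTiter-Fluor signal (30 min, 37 C) in 4000 HepG2 cells/well carrying the DRE-luciferase reporter, following 24 h compound exposure at 37 C.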

[12] = biological target: Peroxisome proliferator-activated receptor gamma (Homo sapiens) (UniProt P37231); experiment: qHTS assay to identify small molecule agonists of the peroxisome proliferator-activated receptor gamma (PPARg) signaling pathway (AID 743094; active = well fitted activation curve with a large enough effect in the signal ratio in the repeat runs, not every such curve was filed as active; the % refers to the signal ratio)
Sequence of Peroxisome proliferator-activated receptor gamma (Homo sapiens) (P37231 whole entry, looked up): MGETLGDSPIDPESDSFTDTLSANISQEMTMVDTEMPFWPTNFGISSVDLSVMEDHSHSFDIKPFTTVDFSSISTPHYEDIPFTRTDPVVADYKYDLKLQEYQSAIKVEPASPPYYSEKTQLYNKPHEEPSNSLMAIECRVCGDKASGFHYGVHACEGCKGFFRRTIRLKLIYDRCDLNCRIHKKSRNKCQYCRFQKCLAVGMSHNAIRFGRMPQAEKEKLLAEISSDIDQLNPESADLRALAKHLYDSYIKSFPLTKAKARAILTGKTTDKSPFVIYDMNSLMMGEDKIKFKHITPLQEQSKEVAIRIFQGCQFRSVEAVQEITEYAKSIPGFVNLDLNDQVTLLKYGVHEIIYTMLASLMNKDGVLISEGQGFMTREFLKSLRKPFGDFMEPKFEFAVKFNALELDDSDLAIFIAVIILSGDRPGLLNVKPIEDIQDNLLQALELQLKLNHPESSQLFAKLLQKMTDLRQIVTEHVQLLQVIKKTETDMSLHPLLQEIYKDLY
Summary of the method: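 Beta-lactamase FRET fluorescence was the read-out after a 1 h room-temperature substrate step, following 17 h compound treatment at 37C of HEK293H cells expressing a UAS-driven bla reporter responsive to PPARg.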

[13] = biological target: Peroxisome proliferator-activated receptor gamma (Homo sapiens) (UniProt P37231); experiment: qHTS assay to identify small molecule antagonists of the peroxisome proliferator-activated receptor gamma (PPARg) signaling pathway (AID 743191; calls by dose curve; also: nearly all actives have a fitted effect of over 30% in size; also: potency is read from the fitted curve at half-maximal effect)
Summary of the method: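 Beta-lactamase reporter under UAS control in HEK293H PPARg-bla cells; compound treatment 17 h at 37C. Read-out: fluorescence intensity after 1 h room-temperature incubation with LiveBLAzer B/G FRET substrate.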

[14] = qHTS assay to identify small molecule antagonists of the peroxisome proliferator-activated receptor gamma (PPARg) signaling pathway - cell viability counter screen (AID 743194); also: nearly all actives have a fitted effect of over 55% in size; also: potency is read from the fitted curve at half-maximal effect
Summary of the method: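 Viability was measured as CellTiter-Glo luminescence in GeneBLAzer PPARg UAS-bla HEK293H cells. These cells had been exposed 17 h at 37 C to compounds together with rosiglitazone at 50 nM final, with the beta-lactamase readout taken in the same wells.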

[15] = qHTS assay for small molecule agonists of the antioxidant response element (ARE) signaling pathway (AID 743202; active = well fitted activation curve with a large enough effect in the signal ratio in the repeat runs, not every such curve was filed as active; the % refers to the signal ratio)
Summary of the method: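 An ARE-responsive beta-lactamase gene stably integrated in HepG2 cells serves as reporter. After 5 h plating and 16 h compound incubation at 37 C, fluorescence of the B/G FRET substrate was measured.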

[16] = qHTS assay for small molecule agonists of the antioxidant response element (ARE) signaling pathway - cell viability counter screen (AID 743203; calls by dose curve; also: nearly all actives have a fitted effect of over 55% in size; also: potency is read from the fitted curve at half-maximal effect)
Summary of the method: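 HepG2 cells carrying ARE-driven beta-lactamase; 2,000 cells/well; 5 hrs plating; compound pinned from DMSO; 16 hrs 37C/5% CO2; CellTiter-Glo added; 30 min RT; luminescence.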

[17] = qHTS assay for small molecule activators of the heat shock response signaling pathway - cell viability counter screen (AID 743209); also: nearly all actives have a fitted effect of over 50% in size; also: potency is read from the fitted curve at half-maximal effect
Summary of the method: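 Luminescence from CellTiter-Glo, added after the beta-lactamase FRET read, gave the viability signal. Cells were HSE-bla HeLa treated with DMSO-dissolved compounds for 5 h at 37 C following overnight plating.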

[18] = qHTS assay for small molecule activators of the heat shock response signaling pathway (AID 743210; active = well fitted activation curve with a large enough effect in the signal ratio in the repeat runs, with a control signal flat, not every such curve was filed as active; the % refers to the signal ratio;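 also: HeLa cells with beta-lactamase reporter driven by heat shock elements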)
Summary of the method: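 In HSE-bla HeLa cells, 5 h compound incubation (37 C) precedes addition of LiveBLAzer B/G substrate; after 2.5 h at room temperature, fluorescence intensity indicates reporter induction.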

[19] = qHTS assay to identify small molecule agonists of the peroxisome proliferator-activated receptor delta (PPARd) signaling pathway - cell viability counter screen (AID 743211); also: nearly all actives have a fitted effect of over 55% in size; also: potency is read from the fitted curve at half-maximal effect
Summary of the method: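 Viability was measured as CellTiter-Glo luminescence (30 min, room temperature) in the same wells as the beta-lactamase readout. GeneBLAzer PPARd UAS-bla HEK293H cells received compound after 5 h plating and were incubated 17 h at 37 C.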

Row | Compound | Potency [1] | Potency [2] | Potency [3] | Potency [4] | Potency [5] | Potency [6] | Potency [7] | Potency [8] | Potency (Aromatase (Homo sapiens)) | Potency [9] | Potency [10] | Potency [11] | Potency [12] | Potency [13] | Potency [14] | Potency [15] | Potency [16] | Potency [17] | Potency [18] | Potency [19]
1 | c1ccc(Sc2ccccc2)cc1 | inactive | inactive | inactive | inactive | inactive | inactive | inactive | inactive | inactive | inactive | inactive | inactive | inactive | inactive | inactive | inactive | inactive | – | – | –
2 | ClC/C=C\CCl | inactive | inactive | inactive | inactive | inactive | inactive | inactive | inactive | inactive | inactive | – | inactive | inactive | inactive | inactive | – | inactive | inactive | inactive | inactive
3 | O=C1c2c(O)ccc([N+](=O)[O-])c2C(=O)c2c([N+](=O)[O-])ccc(O)c21 | 6.8 µM (active) | inactive | – | 38.5 µM (active) | – | – | – | 30.4 µM (active) | 6.06 µM (active) | 9.6 µM (active) | inactive | 19.2 µM (active) | – | 6.85 µM (active) | 8.63 µM (active) | – | 3.82 µM (active) | 10.9 µM (active) | – | 12.2 µM (active)
4 | SCCCCCCCCS | inactive | inactive | – | inactive | – | – | – | inactive | inactive | inactive | inactive | inactive | inactive | – | inactive | – | 43.3 µM (active) | – | – | inactive
5 | C=CCCCCCCC=C | inactive | inactive | – | inactive | – | – | – | inactive | inactive | inactive | inactive | inactive | – | – | inactive | – | inactive | 49.1 µM (active) | – | –
6 | CC(O)C#CC(C)O (stereo unspecified) | 60.5 µM (active) | inactive | – | inactive | inactive | inactive | – | inactive | – | 30.3 µM (active) | inactive | inactive | – | – | – | – | – | 21.7 µM (active) | – | –
7 | CCCCCCOc1cc(C)c(O)c(C)c1C | 55.1 µM (active) | inactive | – | inactive | inactive | inactive | – | inactive | 43.8 µM (active) | 49.2 µM (active) | – | inactive | – | – | inactive | – | – | – | – | inactive
8 | CCN(CC)CCSC(=O)C(c1ccccc1)c1ccccc1 | 26.6 µM (active) | inactive | – | inactive | inactive | inactive | – | inactive | inactive | inactive | inactive | inactive | – | – | inactive | inactive | inactive | inactive | – | –
9 | Nc1ncnc2c1ncn2[C@@H]1O[C@H](COP(=O)(O)O)[C@@H](O)[C@H]1O | inactive | inactive | – | 21.3 µM (active) | – | – | – | inactive | inactive | inactive | inactive | inactive | – | inactive | inactive | inactive | inactive | inactive | inactive | 10.6 µM (active)
